# This is a sample that favours compounds with a hit; in the whole collection about 4.1% have one here.
# ALR H2O2 inh: human ALR oxidase inhibition via reduced H2O2. P55789. inhibition, % (concentration not given with the values). purified ALR, DTT oxidation, H2O2 HRP-luminol luminescence. 290,000 tested, 3.8% active;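 active = mean replicate inhibition above about 79%, with every replicate also reaching it, limit read from the data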
# Target sequence (P55789 whole entry, looked up): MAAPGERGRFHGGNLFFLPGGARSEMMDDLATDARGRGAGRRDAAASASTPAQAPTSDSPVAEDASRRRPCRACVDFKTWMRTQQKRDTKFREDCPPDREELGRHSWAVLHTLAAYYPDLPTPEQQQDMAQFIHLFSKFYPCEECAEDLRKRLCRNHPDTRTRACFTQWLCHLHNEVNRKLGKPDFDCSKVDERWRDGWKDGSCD
# IDE cell inh: cellular human IDE inhibition; P14735; HEK cells, FAbetaB cleavage, fluorescence polarization; inhibition, % at 5.59 µM; 320,000 tested, 0.41% active; AID 434962;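 active = percent inhibition above the average of all tested compounds plus 3 SD, set per screening campaign, cut at about 16% in these data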;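 note: IDE supplied by intact live HEK cells; FP after avidin binding of uncleaved biotin substrate so inhibition keeps polarization high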
# CaV13 ICDI inh: Primary screen for inhibitors of IQ motif and Ca2+-dependent inactivation inhibitor domain binding in CACNA1D, Förster resonance energy transfer in living cells, … | HEK cells, CFP/YFP FRET ICDI-IQ, plate reader, 10 min; percent FRET-ratio fall versus neutral wells | inhibition, % at 12.3 µM | 340,000 tested, 0.098% active;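 active = mean replicate inhibition of at least 30% and at least 1% of replicates passing that level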
# PolyA inh: yeast polyadenylation inhibition; S. cerevisiae SKY197-pL101 polyadenylation reporter, beta-gal luminescence; efflux-impaired pdr1/pdr3 knockout yeast; score 100 = 6 SD above DMSO; 300,000 tested, 0.02% active; AID 1875; activity score, % at 12 µM;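 active = lowest replicate activity score at least 50, where 100 means six control SD above control mean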;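 note: yeast exposed to compound for 9 h at 30 °C; higher score means more reporter readthrough which indicates perturbed polyadenylation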
# PfM18AAP inh-1: PfM18AAP enzyme inhibition; 290,000 tested, 1.2% active; inhibition, % at 7.35 µM; recombinant PfM18AAP, H-Glu-NHMec fluorogenic cleavage; AID 1822;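 active = inhibition above the campaign mean inhibition over all tested compounds plus 3 SD, cut at about 28% in these data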
# IDE act: activators of human insulin-degrading enzyme in cells | P14735 | activation, % at 5.96 µM | 340,000 tested, 0.073% active | HEK cells, FAbeta-B cleavage, fluorescence polarization; 0% vehicle, 100% cell-free pure enzyme wells;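 active = activation above the mean of all tested compounds plus 3 SD, set per screening campaign, cut at about 17% in these data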
# PfM18AAP inh-2: PfM18AAP inhibition, confirmation; shares compounds with PfM18AAP inh-1; recombinant PfM18AAP, H-Glu-NHMec fluorogenic cleavage; inhibition, % at 7.35 µM; 2,400 tested, 28% active;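 active = mean inhibition over replicate wells above the hit cutoff set for the earlier primary screen, cut at about 29% in these data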
# CTSL1 counter: Cathepsin L (human) inhibition, confirmation; shares compounds with PfM18AAP inh-1; purified cathepsin L1, Z-Leu-Arg-MCA fluorescence; inhibition, % at 5.96 µM; 2,400 tested, under 10 active; AID 2178;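 active = average inhibition across replicates above the hit cutoff set in the earlier primary screen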
# Numbers stand for hits; n = inactive; x = no result shown.
SMILES,ALR H2O2 inh,IDE cell inh,CaV13 ICDI inh,PolyA inh,PfM18AAP inh-1,IDE act,PfM18AAP inh-2,CTSL1 counter
Cc1cc(N/N=C/c2ccc(O)cc2)nc(NS(=O)(=O)c2ccccc2)n1,n,n,n,n,43.3,n,n,n
Cc1ccnc2nc(C(=O)OCC(=O)NC(=O)NCc3ccco3)nn12,n,n,n,n,n,n,x,x
C=CCSC1=N/C(=C\c2cc(OCC)c(OC(C)=O)c([N+](=O)[O-])c2)C(=O)S1,98.2,n,n,n,38.5,n,n,n
NC(=O)c1sc2nc3c(c(-c4ccco4)c2c1N)CCC3,n,n,n,n,32.5,n,n,n
CCn1c(CSc2ncn[nH]2)nc2cc(C(=O)O)ccc21,x,n,n,n,48,n,n,n
CCN(CCOC(=O)Nc1ccc(Cl)cc1)C(=O)Nc1ccc(Cl)cc1,x,x,n,x,x,x,x,x
COc1ccc(-n2c(SCC(=O)NCc3cccs3)nc3[nH]ncc3c2=O)cc1,n,n,n,n,52,n,34,n
CC1(C)Cc2c(c(N3CCOCC3)nc3sc(C(N)=O)c(N)c23)CO1,n,n,n,n,43,n,n,n
COc1cccc(-n2c(SCc3cc(=O)oc4cc(O)c(O)cc34)nc3ccccc3c2=O)c1,n,n,n,n,55.9,n,n,n
CC(C)OCCCNC(=O)c1sc(=S)n(C)c1N,x,n,x,n,n,n,x,x
CCn1c(C)nc2cc(C(=O)N/N=C/c3ccc(O)c(O)c3O)ccc21,x,x,n,n,47,n,38,n
CCSc1nnc(NC(=O)CSc2nnc(CNC(=O)c3ccc(OC)cc3)o2)s1,x,n,n,n,n,n,x,x
Cc1cccc(NC(=O)CSc2nc3[nH]ncc3c(=O)n2-c2ccccc2)c1,n,n,x,n,36,x,n,n
Cc1nc2ccccn2c1/C(O)=C1\C(=O)C(=O)N(CCN(C)C)C1c1ccco1 (stereo not drawn),n,n,n,n,n,n,x,x
O=C(O)c1ccc(S(=O)(=O)c2ccc3c(c2)C(=O)N(c2ccc(O)cc2)C3=O)cc1,x,n,n,n,33.4,n,n,n
C[C@H](CO)N1C[C@H](C)[C@@H](CN(C)C(=O)Nc2ccc3c(c2)OCO3)Oc2ccc(NC(=O)NC3CCCCC3)cc2C1=O,n,n,n,x,x,n,x,x
CN(C)Cc1c(O)ccc2ccccc12,n,n,n,n,n,n,x,x
COc1cc(/C=C/C(=O)OCC(=O)N(CC(C)C)c2c(N)n(Cc3ccccc3)c(=O)[nH]c2=O)ccc1O,x,x,n,x,x,n,x,x
COCCn1c(=S)[nH]c2ccc(N(C)C)cc2c1=O,97.5,n,n,n,40.1,n,n,n
O=c1c2cc(N3CCOCC3)ccc2[nH]c(=S)n1Cc1ccccn1,n,n,n,n,44,n,n,n
CCN(CC1CCCO1)C(=O)c1cc(COc2ccccc2SC)on1 (stereo not drawn),n,n,x,n,n,n,x,x
CN=c1scc(-c2ccco2)n1/N=C/c1ccc(O)c(O)c1,x,x,n,n,59.0,n,51.4,n
O=C(Nc1ccc(Br)cc1Cl)Nn1cnnc1,x,n,x,n,74.9,n,78.1,n
C/C(=N/NC(=O)c1cc(O)c(O)c(O)c1)c1ccc([N+](=O)[O-])cc1,x,x,n,n,50,n,n,n
O=C(NCCS(=O)(=O)N1CCN(c2ccc(F)cc2)CC1)c1ccco1,n,n,n,n,x,n,x,x
CSc1ccc(/C=N\Nc2nncn2N)cc1,n,n,n,n,53,n,n,n
CC(C)(C)c1nnc(N/N=C/c2ccc(Br)cc2)n(N)c1=O,x,n,n,n,43,n,n,n
Cc1cc(C)c2c(N)c(C(=O)NCc3ccco3)sc2n1,n,n,n,n,36,n,n,n
Cn1c(CCN2CCN(c3ccccc3)CC2)nc2cc(NC(=O)c3ccco3)ccc21,n,n,n,n,n,n,x,x

# Bioassay records: PubChem BioAssay, several laboratories
